Records with an inconclusive call do not appear. Active and inactive are the calls of the source. Unless noted, calls come from the whole dose curve.

Our source for the Potency and activity change, negative = inhibition values is PubChem BioAssay (NCATS).

The nature of assay [1]: Primary qHTS for Huh7 cytotoxicity: counterscreen for inhibitors of MERS-S pseudotyped particle cell entry (AID 1479147). The conditions noted are these: outcome: dose series up to 57.1 µM unless noted. (Quantitative high-throughput screening tests each substance at several concentrations.)
A short description of assay [2]: Primary qHTS for Vero E6 cytotoxicity: counterscreen for inhibitors of SARS-S pseudo-typed particle cell entry (AID 1479150). Note: potency is the fitted concentration of half-maximal effect. The settings on record: outcome: dose series up to 57.1 µM unless noted.
A short description of assay [3]: Primary qHTS for inhibitors of MERS-S pseudo-typed particle cell entry (AID 1479149). For activity change, negative = inhibition: % is set by controls: 0 for no effect and ±100 for the full control effect. Note: nearly all actives have a fitted effect of over 60% in size. The conditions noted are these: outcome: dose series up to 57.1 µM unless noted.
Assay [4] can be described thus: Primary qHTS to identify inhibitors of SARS-CoV-2 cell entry (AID 1645846). Note: nearly all actives have a fitted effect of over 45% in size. The settings on record: SARS-CoV-2 pseudovirus cell entry assay, luminescence; activity change, negative = inhibition: at 57.1 µM (top of the series) unless noted. The essentials: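 Data are normalized to wells receiving SARS-CoV-2-S pseudoparticles and those given bald particles. Entry signal was luciferase luminescence in stable hACE2 Expi293F cells, 48 hr post-infection, after 1 hr compound pretreatment.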

A short description of assay [5]: S16 Schwann cell PMP22 intronic element firefly luciferase assay (AID 624032; active = well fitted curve in the direction sought with a large enough effect; an effect the other way counts as inactive or inconclusive; note: potency is the fitted concentration of half-maximal effect; nearly all actives have a fitted effect of over 30% in size). The essentials: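 Rat S16 Schwann cells stably carrying firefly luciferase driven by a PMP22 intronic element, in 10% FBS, treated 24 h at 37 C. ONE-Glo luminescence normalized to PTC124 control and DMSO (0%); curves classed by r2, magnitude and activity.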
Assay [6] can be described thus: S16 Schwann cell PMP22 intronic element beta-lactamase assay (AID 624044). Note: potency is the fitted concentration of half-maximal effect; nearly all actives have a fitted effect of over 15% in size. The settings on record: S16 rat Schwann cells, PMP22 element beta-lactamase FRET, 24 h; ratio activity, negative = inhibition: at 38.3 µM (top of the series) unless noted. In a few lines: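 Rat S16 Schwann cells with beta-Lac driven by a PMP22 intronic element, compound-treated 24 h at 37 °C. LiveBLAzer FRET B/G read: 460 nm normalized to potassium clavulanate vs DMSO; 535 nm FRET as viability; concentration-effect curves classified.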

Assay [7] is described as follows: Cytotoxicity counterscreen for inhibitors of SARS-CoV-2 cell entry (AID 1645845). Note: nearly all actives have a fitted effect of over 50% in size. The settings on record: outcome: dose series up to 57.1 µM unless noted. The essentials: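 HEK293-ACE2 cells (Expi293F stably expressing human ACE2) seeded overnight, then compound for 1 h plus 48 h at 37C. Viability as ATP content by luminescence; normalized to wells with cells and media-only wells.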
In general terms: Counterscreens check selectivity or assay interference.

For assay [8], the target named is Glutathione peroxidase 1 (Homo sapiens) (UniProt P07203). In words: Primary qHTS Assay for Inhibitors of Recombinant Selenoprotein Glutathione Peroxidase 1 (GPX1) (AID 1845191; active = well fitted curve in the direction sought with a large enough effect; an effect the other way counts as inactive or inconclusive; note: % is set by controls: 0 for no effect and ±100 for the full control effect; nearly all actives have a fitted effect of over 65% in size). The essentials:
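GR-coupled assay: compounds preincubated 30 min at room temperature with GPX1, then reaction started with CHP; final 10 nM GPX1, 1 mM GSH, 0.5 mM CHP, 0.5 mM NADPH, 100 nM GR, 0.01% BSA, pH 7.5 Tris buffer. NADPH fluorescence (340/450 nm) read at 0 and 15 min.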

The target of assay [9] is Phospholipid hydroperoxide glutathione peroxidase GPX4 (Homo sapiens) (UniProt P36969). The assay can be described thus: Primary qHTS Assay for Inhibitors of Recombinant Selenoprotein Glutathione Peroxidase 4 (GPX4) (AID 1845192; active = well fitted curve in the direction sought with a large enough effect; an effect the other way counts as inactive or inconclusive; note: nearly all actives have a fitted effect of over 65% in size; for activity change, negative = inhibition: % is set by controls: 0 for no effect and ±100 for the full control effect). In a few lines: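 GR-coupled assay: recombinant GPX4 preincubated 30 min with compound at room temperature; final 200 nM GPX4, 1 mM GSH, 0.5 mM cumene hydroperoxide, 0.5 mM NADPH, 100 nM GR, 0.01% BSA, pH 7.5 Tris. NADPH fluorescence (340/450 nm) read at 0 and 15 min.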
Phospholipid hydroperoxide glutathione peroxidase GPX4 (Homo sapiens), sequence (P36969 whole entry, looked up): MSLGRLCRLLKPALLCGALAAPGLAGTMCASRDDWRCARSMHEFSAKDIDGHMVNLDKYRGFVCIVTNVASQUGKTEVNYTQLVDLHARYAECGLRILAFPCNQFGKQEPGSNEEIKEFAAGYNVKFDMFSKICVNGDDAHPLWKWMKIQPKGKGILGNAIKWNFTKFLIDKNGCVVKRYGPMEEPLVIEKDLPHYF

The nature of assay [10]: KB-8-5-11 P-gp reporter qHTS against the NCATS DSHEA and TCM libraries (AID 1919977; active = well fitted curve in the direction sought with a large enough effect; an effect the other way counts as inactive or inconclusive; note: 0% is about no effect). In a few lines: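 Cells were seeded, allowed ~4 h to attach, dosed by pin tool (substance titrations), incubated ~72 h at 37C, then lysed with CellTiter-Glo for 30 min at room temperature before luminescence reading.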
Assay [11] is described as follows: Confirmatory qHTS for VERO E6 Cytotoxicity Assay: Counterscreen for SARS-CoV-2 CPE Assay (AID 1508605). Note: % is set by controls: 0 for no effect and ±100 for the full control effect; nearly all actives have a fitted effect of over 60% in size.
Assay [12] in a line: Confirmatory qHTS to identify inhibitors of SARS-CoV-2 cell entry (AID 1645844). Note: potency is the fitted concentration of half-maximal effect; nearly all actives have a fitted effect of over 45% in size. In a few lines:
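HEK293-ACE2 cells were pretreated 1 h with compound, then infected with MLV-based pseudoparticles bearing C-terminally truncated Wuhan-Hu-1 spike for 48 h at 37C; luciferase luminescence normalized to spike PP and bald PP wells.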

Glutathione peroxidase 1 (Homo sapiens), sequence (P07203 whole entry, looked up): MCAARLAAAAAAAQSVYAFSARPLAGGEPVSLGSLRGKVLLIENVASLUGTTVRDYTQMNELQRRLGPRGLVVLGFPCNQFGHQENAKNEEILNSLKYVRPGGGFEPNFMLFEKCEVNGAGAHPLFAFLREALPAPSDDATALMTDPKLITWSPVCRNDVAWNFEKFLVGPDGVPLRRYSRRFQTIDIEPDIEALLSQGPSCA

Turning to `C=C1/C(=C/C=C2\CCC[C@]3(C)[C@@H]([C@H](C)CC[C@@H](O)C(C)C)CC[C@@H]23)C[C@@H](O)C[C@@H]1O`, the Potency entry in [1] and in [2] was “inactive” each time.
`O=NCc1ccc([N+](=O)[O-])o1`: the Potency result in assay [1] and in assay [2] was “inactive” in each case.
Take `CC1(C)SC2C(NC(=O)Cc3ccccc3)C(=O)N2C1C(=O)O` (stereo unspecified): the Potency entry in assay [1], in assay [3] and in assay [2] was “inactive” throughout. For the same compound, the activity change, negative = inhibition in assay [4] was -15.9%.
As to `CCCCC(C)(O)CC=C[C@H]1[C@H](O)CC(=O)[C@H]1CCCCCCC(=O)OC` (stereo partly specified), the Potency entry in assay [1], in assay [3], in [2] and in assay [4] was “inactive” in each case.
Take `CC(C)n1c(/C=C/[C@H](O)C[C@H](O)CC(=O)O)c(-c2ccc(F)cc2)c2ccccc21`: the Potency is 11.4 µM (active) in assay [5], 14.1 µM (active) in assay [6] and 8.91 µM (active) in [2]. The Potency result in assay [1], in assay [3] and in assay [7] was “inactive” throughout.
Turning to `CN1C(=O)C[C@@H](C(=O)N[C@@H](Cc2cnc[nH]2)C(=O)N2CCC[C@H]2C(N)=O)NC1=O`, the Potency entry in [1], in assay [3] and in assay [2] was “inactive” throughout. Also, the activity change, negative = inhibition in [4] was -23.8%.
For the compound `CN1CCc2c(c3ccccc3n2Cc2ccccc2)C1`, the Potency entry in [1] and in assay [2] was “inactive” each time.
Turning to `O=C(O)CCC/C=C\C[C@@H]1[C@@H](/C=C/[C@@H](O)COc2cccc(Cl)c2)[C@H](O)C[C@@H]1O`, the Potency entry in assay [1], in [3], in [2] and in assay [4] was “inactive” each time.
Consider `CN1CCC2=C(C1)C(c1ccccc1)c1ccccc12` (stereo unspecified), for which the Potency entry in [1], in [3], in assay [2], in [7], in assay [8] and in assay [9] was “inactive” in each case.
With `N=C(N)c1ccc(OCCCOc2ccc(C(=N)N)cc2Br)c(Br)c1`, the Potency result in assay [1] and in [2] was “inactive” in each case.
As to `OCC=Cc1ccccc1`, the Potency entry in [1], in [3], in [2] and in [10] was “inactive” in each case. In addition, in assay [4], the activity change, negative = inhibition was -22.7%.
As to `CN[C@@H]1[C@@H](O[C@H]2O[C@H](CO)[C@@H](N)[C@H](O)[C@H]2O)O[C@H]2C[C@@H](N)[C@H](O[C@H]3[C@H](O)[C@@H](O)[C@H](N)C[C@@H]3N)O[C@@H]2[C@@H]1O`, the Potency result in [1], in assay [3] and in assay [7] was “inactive” in each case. In addition, the activity change, negative = inhibition in assay [4] is -26.5%.
With `CCOC(=O)c1c[nH]c2cc(OCC(C)C)c(OCC(C)C)cc2c1=O`, the Potency entry in assay [1], in assay [3] and in assay [7] was “inactive” in each case. Moreover, the activity change, negative = inhibition in [4] is -18.7%.
Turning to `CC(CN1c2ccccc2Sc2ccc(S(=O)(=O)N(C)C)cc21)N(C)C` (stereo unspecified), the Potency entry in [1], in [2] and in assay [11] was “inactive” throughout. The Potency in [12] was 39.3 µM (active).
`c1ccc(CCNCc2ccccc2)cc1`: the Potency result in assay [1], in assay [3], in [2], in [7], in [8] and in assay [9] was “inactive” each time.
Consider `O=S(=O)(O)c1ccc2c(N=Nc3ccc(S(=O)(=O)O)c4ccccc34)c(O)c(S(=O)(=O)O)cc2c1`, for which the Potency result in [1], in assay [3] and in [7] was “inactive” in each case. Also, the activity change, negative = inhibition in assay [4] is -21.2%.
On to `O=c1ccc2ccc(OCCCCN3CCN(c4cccc5sccc45)CC3)cc2[nH]1`, for which the Potency entry in assay [1], in assay [2] and in [11] was “inactive” throughout.
